ELG1 DNA repair: qHTS screen for small molecules that inhibit ELG1-dependent DNA repair in human embryonic kidney (HEK293T) cells expressing luciferase-tagged ELG1 | HEK293T ELG1-luciferase reporter, luminescence, 16 h; DNA damage induced by 5-fluorouridine | Potency, µM (series often up to 46.1 µM), for the others: at the highest dose activity change, negative = inhibition, hits mostly inhibitors | 2.3% of 330,000 active; further: potency means the concentration at half of the fitted maximal effect; nearly all actives have a fitted effect of over 55% in size
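DMSO vehicle served as the neutral condition. Each well held 2,000 cells given 5-fluorouridine plus compound; after 16 hr at 37 °C/5% CO2, ONE-Glo was added and luciferase measured 30 min later.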
TDP1 cell CPT: qHTS for Inhibitors of human tyrosyl-DNA phosphodiesterase 1 (TDP1): qHTS in cells in presence of CPT | chicken DT40 Tdp1-/-;hTDP1 cells + 20 nM CPT, ATP luminescence, 48 h | 12% of 420,000 active | Potency, µM (series often up to 46.2 µM), for inactives: top-dose activity change, negative = growth inhibition, actives largely listed as inhibitors; further: potency means the concentration at half of the fitted maximal effect; nearly all actives have a fitted effect of over 55% in size
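Cell growth measured by CellTiter-Glo luminescence after a minimum 48 h, 37 C compound exposure with 20 nM CPT in Tdp1-knockout DT40 cells stably expressing hTDP1, seeded 400/well; qHTS titration format.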
HT1080 IDH1KD tx: qHTS for induction of synthetic lethality in tumor cells producing 2HG: qHTS for the HT-1080-IDH1KD cell line. 2% of 360,000 active. HT-1080 IDH1 knockdown viability, ATP luminescence, 48 h. AID 686971, 2013. Potency, µM (titrated, usually from 46.1 µM), for the others: at the top dose activity, negative = toxicity, hits mostly cytotoxic;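 further: potency means the concentration at half of the fitted maximal effect; 0% = DMSO wells and -100% = cell-free medium wells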
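Viability of IDH1-knockdown HT-1080 fibrosarcoma cells was assessed by CellTiter-Glo after 48 h at 37 °C with titrated compound; concentration-effect curves were classified by fit quality and response size.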
IL1B secr inh: qHTS for Inhibitors of Inflammasome Signaling: IL-1-beta AlphaLISA Primary Screen. THP-1 LPS/ATP IL-1B secretion, AlphaLISA, 16 h; active compounds read low. activity change, % at 57.5 µM. 4.7% of 360,000 active. AID 743279, 2014; in the data active means activity change below about -50%; inconclusive means mostly about -30% to -49%
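Secreted IL-1B measured by AlphaLISA bead assay after 16 h compound exposure of THP-1 cells; compounds (final up to 57.5 uM) added 1 h before LPS (250 ng/mL) and ATP (1.25 mM) stimulation; lower signal means less secretion.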
HT1080NT lethal: qHTS for induction of synthetic lethality in tumor cells producing 2HG: qHTS for the HT-1080-NT fibrosarcoma cell line | 1.6% of 360,000 active | HT-1080-NT fibrosarcoma viability, CellTiter-Glo ATP luminescence, 48 h | Potency, µM (highest dose often 46.1 µM), for inactives: at the top dose activity, negative = less viability, usual class: cytotoxic;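 further: NT is the 2HG producing partner of a matched IDH1 knockdown line; potency means the concentration at half of the fitted maximal effect; 0% = DMSO-treated cells and -100% = media-only wells without cells; nearly all actives have a fitted effect of over 55% in size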
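Viability of the 2HG-overproducing fibrosarcoma line after 48 hours of compound exposure at 37 degrees C was determined by luminescence with CellTiter-Glo, and concentration-effect curves were then fitted and categorized.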
DT40 TDP1 no CPT: qHTS for Inhibitors of human tyrosyl-DNA phosphodiesterase 1 (TDP1): qHTS in cells in absence of CPT | DT40 Tdp1-/- hTDP1 cells, no CPT, ATP luminescence, 48 h | Potency, µM (titrated, usually from 46.2 µM), for inactives: at the highest dose activity change, negative = growth inhibition, usual class: inhibitors | 15% of 420,000 active; further: potency means the concentration at half of the fitted maximal effect; nearly all actives have a fitted effect of over 55% in size
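Seeded 400 DT40-hTDP1 cells/well (vehicle DMSO, no 20 nM CPT); pinned compounds; ≥48 hr at 37 °C; CellTiter-Glo luminescence as viability measure.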
* = called active by the depositor; ? = inconclusive; / = no result given; [ ] = remark or other dose. Only some compounds are listed: those with a hit (about 19% of all), similar ones and a draw of the others. Unless noted, the call rests on the fitted dose curve; in most records, active means well fitted curve in the direction sought with a large enough effect; inconclusive means small, poorly fitted or top-dose-only effect, or another doubt; inactive means no such curve, though single readings can be large; an effect the other way counts as inactive or inconclusive. Unless noted, on the % scale 0 is the no-effect control and ±100 the full control effect.

SMILES | ELG1 DNA repair | TDP1 cell CPT | HT1080 IDH1KD tx | IL1B secr inh | HT1080NT lethal | DT40 TDP1 no CPT
CCSc1nnc(NC(=O)CSc2nc3c(c(=O)n2C)SC(C)C3)s1 (stereo unspecified) | ? | 15µM* | 1% | 16 | 20% | 11µM*
CNC(=O)C[C@H]1C(=O)N(CCc2ccccc2)C[C@@H]1CSC | / | 7% | 3% | 13 | 8% | 3%
CCCOc1cccc(C2C(C(=O)c3ccc(C)o3)=C(O)C(=O)N2c2nc(C)c(C(C)=O)s2)c1 (stereo unspecified) | 13% | ? | -1% | 20 | 4% | 23µM*
C=C1C(=O)[C@]23C[C@H]1CCC2[C@]1(C)C(=O)CC[C@@](C)(C(=O)O)C1C[C@@H]3O (stereo partly specified) | / | 2.9µM* | 8.2µM* | -109* | 6.5µM* | 3.7µM*
CCCCCCn1c(CN2CCN(CCO)CC2)nc2c1c(=O)n(C)c(=O)n2C | -16% | -13% | -8% | -5 | -4% | -5%
COc1ccc(C(=O)NCCn2cc(SCC(=O)NCCc3ccc(OC)c(OC)c3)c3ccccc32)cc1 | / | 18µM* | / | / | / | 16µM*
CC(C)C[C@@H]1O[C@H](CCc2ccccc2)CC2=C1C(=O)OC(C)(C)O2 | / | ? | 23µM* | 0 | ? | ?
C[C@@H]1ON(C)[C@H]2C[C@H]3c4cc(-c5cccc(F)c5)ccc4CCN3C(=O)[C@@H]12 | / | ? | 2% | -5 | 6% | ?
COc1cc2nc(Nc3cccc(C)c3)nc(N)c2cc1OC | / | 12µM* | / | / | / | 3.3µM*
CC(C)N(Cc1ccccc1)C(=O)COC(=O)c1cc(S(=O)(=O)N(C)C)ccc1N1CCCC1 | ? | 23µM* | 0% | -10 | -5% | 15µM*
O=C(COC(=O)/C=C/c1ccc2c(c1)OCO2)NCc1ccc(F)cc1 | / | 23µM* | ? | 24 | ? | 21µM*
CCOC(=O)[C@H]1[C@H]2COc3ccc(Br)cc3[C@@H]2N2C(=O)CN(CC3CCCO3)C(=O)[C@@]12C (stereo partly specified) | -3% | -12% | 0% | -13 | 0% | 1%
CCOc1ccc(NC(=O)NC(C)CC)cc1 (stereo unspecified) | ? | ? | -5% | -18 | -9% | 18µM*
Cc1cc2c(cc1S(=O)(=O)NCc1ccc(F)cc1)n(C)c(=O)c(=O)n2C | / | -21% | / | / | / | ?
O=C(O)C(O)C(O)c1nc2ccccc2[nH]1 (stereo unspecified) | -2% | 1% | 9% | 4 | 12% | 0%
CCOc1ccc(CN(C)C(=O)CCNC(=O)c2ccco2)cc1 | 11% | -7% | 12% | -5 | 0% | -3%
O=C(Cn1cnc2scc(-c3ccc(Br)cc3)c2c1=O)N1CCOCC1 | -26% | -17% | -3% | -27 | -6% | -1%
CCN(c1ccccc1)S(=O)(=O)c1cccc(C(=O)NCC(c2ccc(F)cc2)N2CCOCC2)c1 (stereo unspecified) | / | 23µM* | -7% | -25 | -10% | 10µM*
COc1ccccc1-c1ccnc(-n2ncc(C(=O)NCC3(N4CCOCC4)CCCC3)c2C)n1 | / | 8%[9.04 µM] | / | / | / | -19%
CC1=C(C(=O)Nc2cccnc2)C(c2cccc(F)c2)n2nc(SCc3ccccc3F)nc2N1 (stereo unspecified) | / | -6% | / | / | / | -2%
CCCCOc1cccc(-c2cc(C(=O)NNC(=S)NCC)c3ccccc3n2)c1 | ? | ? | ? | 3 | ? | ?
